According to PubChem BioAssay (Tox21):
Values joined by “and” are separate entries in the source; they are usually repeats but may differ in a detail not shown here. Equal entries are not always repeated. Records with an inconclusive call do not appear. Where a structure was tested more than once in an assay, its records may differ in their call. Active and inactive are the calls of the source. Unless noted, calls follow the shape of the dose curve; as a rule, active = well fitted curve in the direction sought with a large enough effect in the repeat runs; inconclusive = weak or mixed curves; inactive = no such curve, though single readings can be large; an effect the other way counts as inactive or inconclusive.

Columns and labels:
[1] = qHTS assay to identify small molecule agonists of the RXR signaling pathway - cell viability counter screen (AID 1159529);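 also: HEK 293T cells carrying an RXR-alpha UAS beta-lactamase reporter; nearly all actives have a fitted effect of over 50% in size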
How it was run: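 In this parallel viability measure, GeneBLAzer RXR-alpha HEK 293T cells (2% charcoal-stripped FBS) were given a 5 hr preincubation, treated with compounds 16 hr at 37 C, and read by CellTiter-Glo luminescence.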

[2] = qHTS assay to identify small molecule antagonists of the retinoid acid receptor (RAR) signaling pathway - cell viability counter screen (AID 1159551); also: nearly all actives have a fitted effect of over 35% in size
How it was run: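 Following overnight attachment, C3RL4 reporter cells received DMSO-dissolved compounds and then retinol (1 uM final). Six hours later at 37 C, ATP content was measured by CellTiter-Glo luminescence.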

[3] = qHTS assay to identify small molecule antagonists of the estrogen related receptor (ERR) signaling pathway from Tox21 library - cell viability counter screen (AID 1224834); also: nearly all actives have a fitted effect of over 30% in size; also: potency is read from the fitted curve at half-maximal effect
How it was run: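 Viability readout (CellTiter-Fluor fluorescence, 30 min at 37 C) multiplexed with the ERR assay; cells treated 17.5 h at 37 C with compounds delivered in DMSO.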

[4] = target: Luciferin 4-monooxygenase (Photinus pyralis) (UniProt P08659); assay: qHTS assay to identify small molecule inhibitors of firefly luciferase (AID 1224835); also: nearly all actives have a fitted effect of over 25% in size
Sequence of Luciferin 4-monooxygenase (Photinus pyralis) (P08659 whole entry, looked up): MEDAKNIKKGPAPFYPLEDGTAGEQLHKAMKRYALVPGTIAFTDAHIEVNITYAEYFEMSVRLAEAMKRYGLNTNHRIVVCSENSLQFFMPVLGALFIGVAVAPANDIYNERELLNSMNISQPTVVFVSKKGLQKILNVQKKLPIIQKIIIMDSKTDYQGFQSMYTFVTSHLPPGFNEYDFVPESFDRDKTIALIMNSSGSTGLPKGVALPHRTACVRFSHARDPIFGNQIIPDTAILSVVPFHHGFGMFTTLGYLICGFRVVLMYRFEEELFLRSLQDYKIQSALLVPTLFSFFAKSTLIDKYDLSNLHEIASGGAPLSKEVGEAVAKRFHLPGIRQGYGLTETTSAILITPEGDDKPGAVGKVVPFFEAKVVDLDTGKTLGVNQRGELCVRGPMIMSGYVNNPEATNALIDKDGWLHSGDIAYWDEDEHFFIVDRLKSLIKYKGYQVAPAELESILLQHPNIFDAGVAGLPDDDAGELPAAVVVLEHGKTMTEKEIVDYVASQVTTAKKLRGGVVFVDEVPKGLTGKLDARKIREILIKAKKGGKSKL
How it was run: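 Quantitative HTS format; KM concentrations of both substrates. Purified P. pyralis FLuc activity quantified from luminescence images.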

[5] = qHTS assay to identify small molecule agonists of the constitutive androstane receptor (CAR) signaling pathway - cell viability counter screen (AID 1224836); also: nearly all actives have a fitted effect of over 45% in size; also: potency is read from the fitted curve at half-maximal effect
How it was run: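 Using CellTiter-Fluor, viability of HepG2 cells harbouring hCAR and CYP2B6-2.2kb was measured following 23 h incubation with a 15-concentration compound series plus PK11195 (0.75 uM final).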

[6] = qHTS assay to identify small molecule antagonists of the constitutive androstane receptor (CAR) signaling pathway - cell viability counter screen (AID 1224837); also: nearly all actives have a fitted effect of over 45% in size; also: potency is read from the fitted curve at half-maximal effect
How it was run: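 Fluorescence from CellTiter-Fluor served as the viability signal. Human hepatoma HepG2 cells stably bearing hCAR and CYP2B6-2.2kb received compound plus CITCO (50 nM final) for 23 hr.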

[7] = target: Nuclear receptor subfamily 1 group I member 3 (Homo sapiens) (UniProt Q14994); assay: qHTS assay to identify small molecule antagonists of the constitutive androstane receptor (CAR) signaling pathway (AID 1224838);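 also: HepG2 cells stably expressing hCAR with CYP2B6 luciferase reporter stimulated by CITCO; nearly all actives have a fitted effect of over 40% in size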; also: potency is read from the fitted curve at half-maximal effect
Sequence of Nuclear receptor subfamily 1 group I member 3 (Homo sapiens) (Q14994 whole entry, looked up): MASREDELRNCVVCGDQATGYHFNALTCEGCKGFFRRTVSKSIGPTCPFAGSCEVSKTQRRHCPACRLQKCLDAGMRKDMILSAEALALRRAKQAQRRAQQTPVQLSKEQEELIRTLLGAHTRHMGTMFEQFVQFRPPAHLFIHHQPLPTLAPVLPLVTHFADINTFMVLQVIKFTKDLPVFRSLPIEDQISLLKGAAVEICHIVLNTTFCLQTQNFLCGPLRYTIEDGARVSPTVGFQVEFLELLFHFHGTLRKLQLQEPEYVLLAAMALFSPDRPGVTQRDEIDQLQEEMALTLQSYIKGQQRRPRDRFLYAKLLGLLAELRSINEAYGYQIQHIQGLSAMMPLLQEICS
How it was run: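 Quantitative HTS in double-stable HepG2-CYP2B6-hCAR cells. After 4 h plating, cells get compound (15 concentrations) and CITCO at 50 nM final, incubate 24 h at 37 C, then ONE-Glo luminescence is read.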

[8] = qHTS assay to identify small molecule antagonists of the estrogen related receptor signaling pathway with the pleiotropic PPARgamma coactivator (PGC) from Tox21 10K library - cell viability counter screen (AID 1224840; active = well fitted cell-killing curve with a large enough effect in the repeat runs, not every such curve was filed as active; also: nearly all actives have a fitted effect of over 40% in size; also: potency is read from the fitted curve at half-maximal effect)
How it was run: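 Compounds in DMSO, alongside positive and negative controls, were pinned onto PGC/ERR cells (2,000 per well). Exposure lasted 17.5 hours at 37 C, followed by a 30-minute CellTiter-Fluor incubation and fluorescence reading.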

[9] = target: Thyrotropin receptor (Homo sapiens) (UniProt P16473); assay: qHTS assay to identify small molecule agonists of the thyroid stimulating hormone receptor (TSHR) signaling pathway (AID 1224843; calls by dose curve; also: nearly all actives have a fitted effect of over 45% in size; also: potency is read from the fitted curve at half-maximal effect)
Sequence of Thyrotropin receptor (Homo sapiens) (P16473 whole entry, looked up): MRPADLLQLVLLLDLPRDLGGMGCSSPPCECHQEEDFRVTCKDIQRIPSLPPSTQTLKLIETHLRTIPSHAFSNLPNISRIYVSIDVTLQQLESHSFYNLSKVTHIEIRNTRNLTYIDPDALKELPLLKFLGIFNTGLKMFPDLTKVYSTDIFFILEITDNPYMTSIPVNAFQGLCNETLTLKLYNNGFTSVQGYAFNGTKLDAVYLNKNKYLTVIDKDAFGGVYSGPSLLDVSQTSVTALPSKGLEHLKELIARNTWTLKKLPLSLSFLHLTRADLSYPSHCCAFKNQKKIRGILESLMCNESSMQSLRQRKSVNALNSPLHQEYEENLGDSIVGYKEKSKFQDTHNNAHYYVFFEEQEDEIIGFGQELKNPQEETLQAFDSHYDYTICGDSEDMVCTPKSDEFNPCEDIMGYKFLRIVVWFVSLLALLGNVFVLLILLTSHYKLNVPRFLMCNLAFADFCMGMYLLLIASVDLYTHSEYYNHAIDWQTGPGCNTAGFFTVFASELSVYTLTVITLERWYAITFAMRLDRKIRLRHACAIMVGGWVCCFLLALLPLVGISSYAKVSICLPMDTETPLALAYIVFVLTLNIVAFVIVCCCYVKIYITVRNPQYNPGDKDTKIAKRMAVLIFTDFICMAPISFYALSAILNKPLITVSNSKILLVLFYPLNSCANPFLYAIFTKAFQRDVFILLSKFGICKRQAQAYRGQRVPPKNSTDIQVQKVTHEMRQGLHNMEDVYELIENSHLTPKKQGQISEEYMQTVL
How it was run: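 TSHR-expressing HEK293 cells (800 per well) were exposed to compounds for 30 min at room temperature. cAMP was then detected by HTRF competition with cAMP-d2 and anti-cAMP cryptate, read after 1 h at room temperature. Fifteen concentrations, triplicate.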

[10] = qHTS assay to identify small molecule antagonists of the estrogen related receptor (ERR) signaling pathway - cell viability counter screen (AID 1224818);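 also: viability measured after 17.5 h of compound exposure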
How it was run: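 Here, ERR cells are plated at 2,000 cells per well, allowed 6 h to attach, and treated with compounds in DMSO for 17.5 h at 37 C. CellTiter-Fluor is then added and fluorescence read after 30 min.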

[11] = qHTS assay to identify small molecule antagonists of the estrogen related receptor signaling pathway with the pleiotropic PPARgamma coactivator (PGC) cell viability counter screen (AID 1224822;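 also: viability read after 17.5 h compound exposure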)
How it was run: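 qHTS format, DMSO compound stocks pin-transferred onto PGC/ERR cells 6 h after plating; 17.5 h exposure at 37 C, then CellTiter-Fluor fluorescence.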

[12] = target: Nuclear receptor subfamily 1 group I member 3 (Homo sapiens) (UniProt Q14994); assay: qHTS assay to identify small molecule agonists of the constitutive androstane receptor (CAR) signaling pathway (AID 1224839); also: nearly all actives have a fitted effect of over 15% in size; also: potency is read from the fitted curve at half-maximal effect;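 as to activation: HepG2 cells stably carrying human CAR and a CYP2B6 luciferase reporter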
How it was run: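 Double-stable HepG2 cells (hCAR, CYP2B6-2.2kb) seeded 4 h before compound addition. Exposure 24 h with 0.75 uM PK11195 final. Luciferase detected by ONE-Glo.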

[13] = qHTS assay to identify small molecule antagonists of the estrogen related receptor signaling pathway with the pleiotropic PPARgamma coactivator (PGC) from Tox21 10K library (AID 1224841; call rule not given here; also: actives are mostly falling curves and most rising ones were filed inactive; nearly all actives have a fitted effect of over 50% in size; also: potency is read from the fitted curve at half-maximal effect)
How it was run: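 Compound exposure ran 18 hours at 37 C in PGC/ERR cells (2,000/well) that had first rested 6 hours in a 37 C/5% CO2 incubator. Luciferase activity was then detected with One-Glo after a 30-minute room-temperature step.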

[14] = qHTS assay to identify small molecule agonists of the estrogen related receptor signaling pathway with the pleiotropic PPARgamma coactivator (PGC) from Tox21 10K library (AID 1224842); also: nearly all actives have a fitted effect of over 15% in size
How it was run: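 PGC/ERR reporter cells (NTP line) were seeded 2,000 per well, rested 6 h at 37 C/5% CO2, then pin-dosed with compounds in DMSO for 18 h at 37 C; luciferase read by One-Glo luminescence after 30 min at room temperature.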

[15] = qHTS assay to identify small molecule antagonists of the retinoic acid receptor (RAR) signaling pathway (AID 1159552; also: nearly all actives have a fitted effect of over 50% in size)
How it was run: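 C3RL4 RARE-luc cells, overnight plating; retinol 1 uM final added right after compound; 6 hr 37 C; luciferase read at 30 min RT.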

[16] = qHTS assay to identify small molecule agonists of the retinoic acid receptor (RAR) signaling pathway (AID 1159553); settings: C3RL4 RARE luciferase reporter, agonist, 6 h; activation: at 73.3 µM (top of the series) unless noted
How it was run: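 Cell line C3RL4, RARE luciferase reporter. Treatment: compounds in DMSO, 6 hr, 37 C, 5% CO2, after overnight plating. Detection: luminescence, 30 min RT after reagent.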
% is scaled to controls: 0 for no effect and ±100 for the full control effect.

CCC/C=C/C=O
inactive: Potency [1] | Potency [2] | Potency [3] | Potency [4] | Potency [5] | Potency [6] | Potency [7] | Potency [8] | Potency [9]

Cc1ccc(/C(=C\CN2CCCC2)c2ccccn2)cc1
inactive: Potency [1] | Potency [2] | outcome [10] | outcome [11] | Potency [3] | Potency [5] | Potency [6] | Potency [8] | Potency [9]

CN(C)C
inactive: Potency [1] | Potency [2] | Potency [3] | Potency [4] | Potency [5] | Potency [6] | Potency [7] | Potency [12] | Potency [8]

CCCCCCC(C)O (stereo unspecified)
inactive: Potency [1] | Potency [2] | Potency [3] | Potency [4] | Potency [5] | Potency [6] | Potency [8]

C=CN1CCCC1=O
inactive: Potency [1] | Potency [2] | Potency [3] | Potency [4] | Potency [5] | Potency [6] | Potency [7] | Potency [12] | Potency [8]

Cc1ccc(S(=O)(=O)NCl)cc1
inactive: Potency [1] | Potency [2] | Potency [3] | Potency [5] | Potency [6] | Potency [8] | Potency [13] | Potency [14] | Potency [9]

O=[Se](O)O
active: Potency [5] 43.3 µM | Potency [6] 48.6 µM | Potency [7] 61.2 µM and 3.3 µM | Potency [8] 30.7 µM
inactive: Potency [2] | Potency [15] | Potency [16] | viability change, negative = cytotoxic [3] -9.9% [at 19 µM] | Potency [4] | Potency [12] | viability change, negative = cytotoxic [8] -29.3% [at 19 µM] | Potency [9]

CC/C=C\C/C=C\C/C=C\CCCCCCCC(=O)O
inactive: Potency [2] | Potency [15] | Potency [16] | Potency [3] | Potency [4] | Potency [5] | Potency [6] | Potency [7] | Potency [12] | Potency [8] | Potency [9]

CCCN1C=CN(C)C1
inactive: Potency [1] | Potency [2] | Potency [3] | Potency [4] | Potency [5] | Potency [6] | Potency [7] | Potency [12] | Potency [8] | Potency [9]

NC[C@H](O)c1ccc(O)c(O)c1
inactive: Potency [1] | Potency [2] | outcome [10] | outcome [11] | Potency [3] | Potency [4] | Potency [5] | Potency [6] | Potency [8]

CC(=O)[C@H]1CC[C@H]2[C@@H]3CC=C4C[C@@H](O)CC[C@]4(C)[C@H]3CC[C@]12C
inactive: Potency [2] | Potency [3] | Potency [4] | Potency [5] | Potency [6] | Potency [7] | Potency [12] | Potency [8] | Potency [13] | Potency [14] | Potency [9]

[Na+]
inactive: Potency [1] | Potency [2] | Potency [3] | Potency [4] | Potency [5] | Potency [6] | Potency [7] | Potency [12] | Potency [8]

Nc1ccc(O)c(N)c1
active: Potency [9] 54.1 µM
304 nM (active) and inactive: Potency [13]
inactive: Potency [1] | Potency [15] | Potency [16] | Potency [5] | Potency [6] | Potency [7] | Potency [12] | Potency [8] | Potency [14]

CC1(C)C(C=C(Cl)Cl)C1C(=O)OCc1cccc(Oc2ccccc2)c1 (stereo unspecified)
inactive: Potency [1] | Potency [2] | Potency [3] | Potency [4] | Potency [5] | Potency [6] | Potency [7] | Potency [8]
active: Potency [12] 6.81 µM and 6.11 µM

CC/C(=C(/CC)c1ccc(O)cc1)c1ccc(O)cc1
60.6 µM (active) and inactive: Potency [3]
inactive: Potency [1] | Potency [2] | Potency [5] | Potency [6] | Potency [8]

CC(C)=CCO
inactive: Potency [1] | Potency [2] | Potency [3] | Potency [4] | Potency [5] | Potency [6] | Potency [8] | Potency [13] | Potency [14] | Potency [9]

C=C[C@H]1CN2CC[C@H]1C[C@@H]2[C@@H](O)c1ccnc2ccc(OC)cc12
inactive: Potency [1] | Potency [2] | Potency [3] | Potency [5] | Potency [6] | Potency [7] | Potency [8]

NCCN
inactive: Potency [1] | Potency [2] | Potency [3] | Potency [4] | Potency [5] | Potency [6] | Potency [8] | Potency [9]

COC(=O)c1ccc(C)cc1
inactive: Potency [1] | Potency [2] | Potency [3] | Potency [4] | Potency [5] | Potency [6] | Potency [7] | Potency [12] | Potency [8] | Potency [9]

CC(C)(Oc1ccc(Cl)cc1)C(=O)O
inactive: Potency [1] | Potency [2] | Potency [3] | Potency [4] | Potency [5] | Potency [6] | Potency [7] | Potency [12] | Potency [8] | Potency [9]

NCCOCCO
inactive: Potency [1] | Potency [2] | Potency [3] | Potency [4] | Potency [5] | Potency [6] | Potency [8] | Potency [13] | Potency [14]

C=C[C@H]1CN2CC[C@H]1C[C@H]2[C@H](O)c1ccnc2ccc(OC)cc12
inactive: Potency [1] | Potency [2] | Potency [3] | Potency [5] | Potency [6] | Potency [7] | Potency [8]

CCCCCCCCCCC(CO)CCCCCCCC (stereo unspecified)
inactive: Potency [1] | Potency [2] | Potency [3] | Potency [4] | Potency [5] | Potency [6] | Potency [7] | Potency [12] | Potency [8] | Potency [9]
